Here are results for 14 molecules from PubChem BioAssay.

By inhibition is commonly meant the relative decrease from the control value, in per cent.

Assay [1] in a line: inhibitors of TNFa-induced NFkB p65 translocation, primary screen, imaging, HUVEC, MLSMR starter and 10KST1 sets (AID 438;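 active = inhibition above 20% together with a positive visual image hit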;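 note: compound added about 3h40 before a 20 min TNFalpha stimulation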;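 for inhibition: signal is the nuclear over cytoplasmic p65 intensity ratio per well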). The note with it: HUVEC TNFa-induced p65 nuclear translocation; cell count: measured here: nuclei count (cytotoxicity indicator), at 2.08 µM; inhibition: at 2 µM, stronger effect = higher value, 0% TNFa-plus-vehicle, 100% no-TNFa wells.
Assay [2] can be described thus: reduction of polyQ htt aggregates in cells – imaging, exon1htt(103Q)mCFP cells, high-content imaging, primary screen (AID 483;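 active = visual image review flags a hit and inhibition of aggregation exceeds 20%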;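 note: compound exposure lasted 3 days before fixation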;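 for nuclei count: percent of the per-plate median nuclei count of sample wells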). The note with it: exon1htt(103Q)mCFP cell line, aggregate imaging, at 2 µM; inhibition of aggregation: stronger effect = higher value; nuclei count: measured here: cell count, toxicity.
The nature of assay [3]: endothelial E-selectin expression blockers – imaging, HUVEC, immunofluorescence, MLSMR starter and 10KST1 sets, primary screen (AID 487;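 active = visually confirmed hit in the image check and inhibition above 20%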;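 for inhibition: signal is fraction of cell area covered by stained E-selectin grains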;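 for nuclei count: 100% = median nuclei count of all wells on the same plate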). Conditions: HUVEC TNFalpha-induced E-selectin immunofluorescence imaging, at 2 µM; inhibition: stronger effect = higher value; nuclei count: measured here: cell number, toxicity.
Assay [4] addresses Voltage-gated potassium channel subunit beta-2 (Rattus norvegicus) (UniProt P62483). The assay is described as follows: inhibitors of rat Kvbeta2 reductase activity – biochemical, NADPH fluorescence, primary screen (AID 622;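 active = fluorescence slope higher than the sample average by over 3 SD, cut at about -0.22 in these data, passing the limit was not always enough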;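 note: slope of raw intensity against log time taken from 70 to 1610 s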). Conditions: recombinant KvBeta, 4-cyanobenzaldehyde reduction, at 10 µM, stronger effect = higher value.
Assay [5] has the same target. The assay is described as follows: enhancers of rat Kvbeta2 NADPH turnover – biochemical, NADPH fluorescence, primary screen (AID 623).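 Note: fluorescence intensity change per second fitted from 20 to 320 s.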 The note with it: Recombinant KvBeta, NADPH fluorescence decrease slope, 10 min; at 10 µM; stronger effect = lower value.
Assay [6] concerns the target Alpha-2C adrenergic receptor (Homo sapiens) (UniProt P18825). The assay is described as follows: compounds altering alpha2C-coupled GIRK flux – cell-based, HEK293 alpha2C/GIRK1/2, thallium flux, primary screen (AID 624;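 active = fluorescence slope after compound addition differing from the mean of all screened samples at 99.7% confidence, in either direction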;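 note: slope of fluorescence ratio to pre-addition baseline per second over 15 to 24 s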). Conditions: thallium flux BTC fluorescence, at 10 µM, actives lie on both sides.
Assay [7] in a line: blockers of RIG-like receptor reporter activation – cell-based, Sendai virus stimulus, luciferase, 10K MLSCN set, TLR/RLR signaling modifier project, primary screen (AID 602276;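 active = inhibition at or above 50% at 10 µM; inactive = inhibition below 50%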;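 note: firefly luciferase from ISG56 promoter only with Renilla not read in this screen; 0% = Sendai virus plus DMSO and 100% = medium plus DMSO without virus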). The note with it: HEK293 RL24 IRF3 luciferase reporter, at 10 µM, stronger effect = higher value.
The nature of assay [8]: TLR3 IRF3 reporter activation blockers – cell-based, poly I:C stimulus, luciferase, 10K MLSCN set, primary screen (AID 602277;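 active = inhibition of the reporter signal at or above 50%; inactive = inhibition below 50%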). The note with it: HEK293-TLR3 RL24 IRF3 luciferase reporter, at 10 µM, stronger effect = higher value.

The source made the active and inactive calls.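 Rule for the calls, unless noted: active = NADPH fluorescence slope more negative than the mean of all samples by about 3 SD, 99.7% confidence; inactive = the rest.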

Alpha-2C adrenergic receptor (Homo sapiens), sequence (P18825 whole entry, looked up): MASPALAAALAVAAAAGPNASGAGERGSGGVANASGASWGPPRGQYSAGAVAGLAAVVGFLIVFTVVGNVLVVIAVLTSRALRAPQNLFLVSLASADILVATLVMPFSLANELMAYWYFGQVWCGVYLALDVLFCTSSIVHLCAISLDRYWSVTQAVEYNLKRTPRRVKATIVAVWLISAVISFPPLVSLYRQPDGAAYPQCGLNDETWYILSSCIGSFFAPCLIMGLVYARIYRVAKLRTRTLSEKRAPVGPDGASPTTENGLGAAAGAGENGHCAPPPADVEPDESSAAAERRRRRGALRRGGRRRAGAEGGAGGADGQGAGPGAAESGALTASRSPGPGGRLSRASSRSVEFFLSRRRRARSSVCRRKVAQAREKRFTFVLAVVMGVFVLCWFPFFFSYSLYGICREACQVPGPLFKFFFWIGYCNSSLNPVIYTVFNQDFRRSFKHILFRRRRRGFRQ
Voltage-gated potassium channel subunit beta-2 (Rattus norvegicus), sequence (P62483 whole entry, looked up): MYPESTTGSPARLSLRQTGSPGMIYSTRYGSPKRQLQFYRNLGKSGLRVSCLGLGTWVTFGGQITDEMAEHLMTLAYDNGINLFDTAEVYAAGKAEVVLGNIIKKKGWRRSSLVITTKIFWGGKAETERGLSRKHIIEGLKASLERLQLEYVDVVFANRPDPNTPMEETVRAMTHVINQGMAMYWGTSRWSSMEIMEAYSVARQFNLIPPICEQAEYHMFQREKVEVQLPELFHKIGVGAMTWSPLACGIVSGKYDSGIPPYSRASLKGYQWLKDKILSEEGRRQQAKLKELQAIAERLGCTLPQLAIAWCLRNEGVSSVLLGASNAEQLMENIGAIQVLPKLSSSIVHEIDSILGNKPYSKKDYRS

`Cc1ccc(C(c2sc3nc(C)nn3c2O)N2CC(C)OC(C)C2)cc1` (centres undefined): in assay [1], the cell count stood at 213. The inhibition is -3.9% (inactive) in assay [1], -23.9% (inactive) in assay [3], 16.3% (inactive) in assay [7] and 29.9% (inactive) in assay [8]. Moreover, in assay [2], the inhibition of aggregation was -30.3% (inactive). The values for the nuclei count in assay [2] and in assay [3] were 110% and 108%, respectively. In assay [4], the fluorescence slope was -0.44 (inactive). Further, the NADPH fluorescence slope in assay [5] was -5.9e-05 (inactive). Further, the slope in assay [6] is 0.00489 (inactive).

As for `N#Cc1nc(-c2ccco2)oc1NCCc1ccccc1`, in assay [1], the cell count was 686. Also, the inhibition in assay [1] is -7.5% (inactive); in assay [3], -3% (inactive); in assay [7], -33.8% (inactive); in assay [8], -56.1% (inactive). For the same molecule, the inhibition of aggregation in assay [2] is -10.1% (inactive). Moreover, the nuclei count in assay [2] is 88.8%; in assay [3], 107%. Besides, in assay [4], the fluorescence slope is -0.463 (inactive). For the same molecule, the NADPH fluorescence slope in assay [5] is -4.3e-05 (inactive). Besides, in assay [6], the slope is 0.0039 (inactive).

As to `O=C(Nc1ccccc1N1CCN(c2ccc(F)cc2)CC1)c1ccccc1`, the cell count in assay [1] was found to be 423. Besides, the inhibition in assay [1] was 7.6% (inactive); in assay [3] it was -122% (inactive); in assay [7], 14% (inactive); in assay [8] it was 21.1% (inactive). The inhibition of aggregation in assay [2] is -1% (inactive). Besides, the nuclei count in assay [2] was 104%; in assay [3], 134%. Besides, in assay [4], the fluorescence slope is -0.44 (inactive). The NADPH fluorescence slope in assay [5] was -3.4e-05 (inactive). In assay [6], the slope is 0.00515 (inactive).

Regarding `CC(C)C(c1nnnn1CC1CCCO1)N1CCN(Cc2ccc3c(c2)OCO3)CC1` (centres undefined), the cell count in assay [1] was 357. The inhibition in assay [1] is 4.8% (inactive); in assay [3], -55.1% (inactive); in assay [7], 9.72% (inactive); in assay [8] it was 12.5% (inactive). In addition, the inhibition of aggregation in assay [2] was -10.8% (inactive). Further, the values for the nuclei count in assay [2] and in assay [3] were 113% and 110%, respectively. Moreover, in assay [4], the fluorescence slope is -0.521 (inactive). In addition, the NADPH fluorescence slope in assay [5] was -5.8e-05 (inactive). In assay [6], the slope is 0.00548 (inactive).

On to `O=c1[nH]cnc2c1nc(SCc1ccccc1)n2C1OC(CO)C(O)C1O` (centres undefined), for which the cell count in assay [1] was determined as 459. Moreover, the inhibition in assay [1] was 14.3% (inactive); in assay [3], -9.9% (inactive); in assay [7], 10.8% (inactive); in assay [8], 24% (inactive). For the same molecule, the inhibition of aggregation in assay [2] was 10.4% (inactive). The nuclei count in assay [2] was 71.9%; in assay [3], 110%. The fluorescence slope in assay [4] was -0.597 (inactive). For the same molecule, in assay [5], the NADPH fluorescence slope was 1.2e-06 (inactive). Besides, the slope in assay [6] is 0.00624 (inactive).

For `Cc1ccnc(NC(=O)CCC(=O)N(CC(=O)NC(C)(C)C)C2CCCC2)c1`, in assay [1], the cell count worked out at 603. The inhibition in assay [1] was 1.7% (inactive); in assay [3] it was -105% (inactive); in assay [7] it was 9.05% (inactive); in assay [8] it was 9.79% (inactive). For the same molecule, the inhibition of aggregation in assay [2] is -6.2% (inactive). The values for the nuclei count in assay [2] and in assay [3] were 113% and 89.5%, respectively. Moreover, the fluorescence slope in assay [4] is -0.638 (inactive). Moreover, the NADPH fluorescence slope in assay [5] is -1.4e-05 (inactive). In addition, the slope in assay [6] was 0.00587 (inactive).

On to `CN(C)S(=O)(=O)c1ccc(C(=O)NCc2cccs2)cc1`, for which, in assay [1], the cell count amounted to 436. The inhibition was 4.7% (inactive) in assay [1], 15.4% (inactive) in assay [3], 3.68% (inactive) in assay [7] and 3.16% (inactive) in assay [8]. Moreover, the inhibition of aggregation in assay [2] is 6.5% (inactive). Also, the nuclei count stood at 105% in assay [2] and 125% in assay [3]. The fluorescence slope in assay [4] is -0.611 (inactive). For the same molecule, in assay [5], the NADPH fluorescence slope was -2.1e-05 (inactive). Besides, the slope in assay [6] is 0.00652 (inactive).

Take `COc1ccc(Cl)c(NCCC(=O)O)c1`: the cell count in assay [1] is 632. In addition, the inhibition in assay [1] was -4.2% (inactive); in assay [3] it was -96.7% (inactive); in assay [7] it was -8.17% (inactive); in assay [8] it was -4.52% (inactive). The inhibition of aggregation in assay [2] is 2.2% (inactive). Also, the nuclei count worked out at 110% in assay [2] and 130% in assay [3]. Also, the fluorescence slope in assay [4] is -0.453 (inactive). Also, the NADPH fluorescence slope in assay [5] was -0.000352 (inactive). The slope in assay [6] is 0.00574 (inactive).

`CC(=O)Nc1ccc(OCC(O)Cn2nc(C)nc2C)cc1` (centres undefined): the cell count in assay [1] stood at 357. Also, the inhibition in assay [1] was 1.5% (inactive); in assay [3], -160% (inactive); in assay [7], 7.41% (inactive); in assay [8], 23.2% (inactive). Moreover, in assay [2], the inhibition of aggregation is -13.4% (inactive). For the same molecule, the values for the nuclei count in assay [2] and in assay [3] were 95.7% and 120%, respectively. In assay [4], the fluorescence slope is -0.267 (inactive). Moreover, the NADPH fluorescence slope in assay [5] was -1.1e-05 (inactive). Moreover, the slope in assay [6] is 0.00761 (inactive).

Take `Cc1nn(C)c(C)c1NC(=O)CSc1nc(Cc2ccccc2)nc2c1cnn2-c1ccccc1`: the cell count in assay [1] turned out to be 360. Besides, the inhibition in assay [1] was -0.5% (inactive); in assay [3], -127% (inactive); in assay [7], 12% (inactive); in assay [8] it was 3.8% (inactive). Besides, the inhibition of aggregation in assay [2] was -17.9% (inactive). Also, the nuclei count in assay [2] amounted to 105%; in assay [3] it was 121%. The fluorescence slope in assay [4] is -0.491 (inactive). In addition, the NADPH fluorescence slope in assay [5] is -6.6e-05 (inactive). Besides, the slope in assay [6] was 0.00793 (inactive).

Take `CCN1C(=O)c2cccc3c(NC(=O)c4ccc5c(c4)OCCO5)ccc1c23`: in assay [1], the cell count was determined as 563. Besides, the inhibition in assay [1] was 0.5% (inactive); in assay [3], 18% (inactive); in assay [7], 7.48% (inactive); in assay [8], 17% (inactive). In assay [2], the inhibition of aggregation is 4.6% (inactive). The nuclei count in assay [2] stood at 87.1%; in assay [3], 90.9%. In addition, the fluorescence slope in assay [4] was -0.48 (inactive). The NADPH fluorescence slope in assay [5] is -5.7e-06 (inactive). Further, in assay [6], the slope is -0.00194 (inactive).

Regarding `COc1ccc2nc(SCC(=O)NC(C)C)[nH]c2c1`, the cell count in assay [1] stood at 626. Further, the inhibition is 1.4% (inactive) in assay [1], -35.2% (inactive) in assay [3], -7.68% (inactive) in assay [7] and -5% (inactive) in assay [8]. Moreover, the inhibition of aggregation in assay [2] is -0.8% (inactive). Further, the figures for the nuclei count in assay [2] and in assay [3] were 104% and 107%, respectively. In addition, the fluorescence slope in assay [4] was -0.478 (inactive). Further, the NADPH fluorescence slope in assay [5] was 5.9e-05 (inactive). For the same molecule, the slope in assay [6] was 0.0062 (inactive).

In the case of `CCc1cccc(NC(=O)C2CCCN(S(=O)(=O)c3c(C)[nH]c(=O)[nH]c3=O)C2)c1` (centres undefined), the cell count in assay [1] is 325. Further, the inhibition was -10.3% (inactive) in assay [1], -57.4% (inactive) in assay [3], 9.85% (inactive) in assay [7] and 23.9% (inactive) in assay [8]. For the same molecule, the inhibition of aggregation in assay [2] is 0.8% (inactive). The nuclei count in assay [2] is 106%; in assay [3] it was 104%. In addition, the fluorescence slope in assay [4] is -0.405 (inactive). Further, the NADPH fluorescence slope in assay [5] was -3.6e-05 (inactive). The slope in assay [6] was 0.0033 (inactive).

Take `COc1cccc(NC(=O)COC(=O)c2cccnc2)c1`: the cell count in assay [1] was determined as 354. The inhibition in assay [1] was -1.6% (inactive); in assay [3], -15.5% (inactive); in assay [7], 20.2% (inactive); in assay [8] it was 19.2% (inactive). For the same molecule, the inhibition of aggregation in assay [2] is -3.6% (inactive). The nuclei count in assay [2] stood at 105%; in assay [3], 108%. Also, the fluorescence slope in assay [4] was -0.503 (inactive). Moreover, in assay [5], the NADPH fluorescence slope was -6.6e-05 (inactive). Also, the slope in assay [6] is 0.0053 (inactive).
